Inconclusive results are not listed. Activity calls are given as the source filed them. Unless noted, the call rests on the fitted dose curve; in most records, active means well fitted curve in the direction sought with a large enough effect in the repeat runs; inconclusive means weak or mixed curves; inactive means no such curve, though single readings can be large; an effect the other way counts as inactive or inconclusive.

Assay [1] in a line: qHTS assay for small molecule agonists of the p53 signaling pathway (AID 651631; calls by dose curve; further: nearly all actives have a fitted effect of over 15% in size; further: potency means the concentration at half of the fitted maximal effect). Put shortly: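 Agonist mode screen using a stably integrated beta-lactamase gene under p53 response elements in HCT-116 cells. Compound exposure lasts 16 h at 37 °C; fluorescence intensity is measured following 2 h FRET substrate loading.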
The nature of assay [2]: qHTS assay for small molecules that induce genotoxicity in human embryonic kidney cells expressing luciferase-tagged ATAD5 (AID 651632). Further: nearly all actives have a fitted effect of over 15% in size. Put shortly:
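Cells were seeded at 2,000 per well, dosed with compound, and incubated 16 hr at 37C in 5% CO2. Luciferase activity was then quantified after a 30 min room-temperature incubation with Amplite.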

Assay [3] in a line: qHTS assay for small molecule agonists of the p53 signaling pathway - cell viability (AID 651633; calls by dose curve;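 further: p53RE-bla HCT reporter cells with a stable beta-lactamase p53 reporter; nearly all actives have a fitted effect of over 30% in size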). The essentials:
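Viability counter-read: CellTiter-Glo luminescence (30 min, room temperature) in the same p53RE-bla plates. These plates had been exposed to compounds for 16 h at 37 C.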
Background: Quantitative high-throughput screening tests each substance at several concentrations.

Assay [4] in a line: qHTS assay for small molecules that induce genotoxicity in human embryonic kidney cells expressing luciferase-tagged ATAD5 - cell viability (AID 651634; calls by dose curve; further: nearly all actives have a fitted effect of over 25% in size). Put shortly:
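Cells (HEK293T, luciferase-tagged ATAD5) are seeded at 2,000 per well, dosed with compound or DMSO vehicle, and incubated 15.5 hr at 37C and 5% CO2. CellTiter-Fluor is added for 30 min before fluorescence is measured.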

Assay [5] is described as follows: qHTS assay for small molecule disruptors of the mitochondrial membrane potential - cell viability (AID 720634; calls by dose curve;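 further: human HepG2 liver cancer cells; nearly all actives have a fitted effect of over 20% in size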). The essentials: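 Cytotoxicity was measured by ATP quantitation in HepG2 wells that had first been treated with compound for 1 hr and stained with m-MPI dye; CellTiter-Glo incubation was 30 min at room temperature.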
A short description of assay [6]: qHTS assay for small molecule disruptors of the mitochondrial membrane potential (AID 720635). Further: potency means the concentration at half of the fitted maximal effect. The essentials: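 Mitochondrial membrane potential tracked with Mito-MPS dye, red aggregates (ex 540/em 590 nm) against green monomers (ex 490/em 535 nm). Compound treatment 1 hr at 37C, dye 30 min in HepG2.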
Assay [7] can be described thus: qHTS assay to test for compound auto fluorescence at 590 nm (red) in HepG2 cells (AID 720674). The essentials:
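We screened compounds on adherent HepG2 cells, incubating them for an hour at 37 C in 5% CO2 before reading emission at 590 nm under 540 nm excitation; values reflect equivalence to Rose Bengal sodium fluorescence.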

Assay [8] in a line: qHTS assay to test for compound auto fluorescence at 535 nm (green) in HepG2 cells (AID 720675).
The nature of assay [9]: qHTS assay to test for compound auto fluorescence at 460 nm (blue) in HEK293 cells (AID 720678). Put shortly:
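HEK293 cells (2,000 per well, medium with 10% dialyzed FBS) attached for 4-5 hr at 37C, then received compound and stood overnight at 37C, 5% CO2. Blue fluorescence was read at Ex/Em 405/460 nm and expressed relative to triamterene.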

Assay [10] in a line: qHTS assay to test for compound auto fluorescence at 590 nm (red) in HEK293 cells (AID 720679). Put shortly: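 HEK293 cells (2,000/well, medium with 10% dialyzed FBS) attached for 4-5 hr at 37C, received 23 nL compound and were incubated overnight at 37C, 5% CO2. Red fluorescence was then read at 540/590nm Ex/Em, referenced to Rose Bengal sodium.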
Assay [11] can be described thus: qHTS assay to test for compound auto fluorescence at 535 nm (green) in HEK293 cells (AID 720680).
A short description of assay [12]: qHTS assay to test for compound auto fluorescence at 460 nm (blue) in HEK293 cell free culture (AID 720681). Put shortly: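 Blue fluorescence (Ex 405/Em 460 nm, triamterene-equivalent) was read immediately after pin transfer of compound or DMSO into medium (DMEM, 10% FBS) without cells.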
Assay [13] is described as follows: qHTS assay to test for compound auto fluorescence at 535 nm (green) in HEK293 cell free culture (AID 720682). The essentials:
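No cells present: wells hold DMEM supplemented with 10% FBS, into which compound or vehicle is pinned. Green emission is then recorded (485 nm excitation, 535 nm emission) and scaled to fluorescein.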

Assay [14] in a line: qHTS assay to test for compound auto fluorescence at 590 nm (red) in HEK293 cell free culture (AID 720683). Put shortly:
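Red-channel autofluorescence of compounds in culture medium (DMEM, 10% FBS), no cells, measured at 540/590 nm. Rose Bengal sodium is the reference fluorophore for equivalence.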

A short description of assay [15]: qHTS assay to test for compound auto fluorescence at 590 nm (red) in HepG2 cell free culture (AID 720684). The essentials:
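No cells present: MEM + 10% FBS only. Compound pinned in, red label read (540/590 nm). Activity = fluorescence equivalent to Rose Bengal sodium.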

Assay [16] in a line: qHTS assay to test for compound auto fluorescence at 460 nm (blue) in HepG2 cell free culture (AID 720685). The essentials:
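Cell-free plates of MEM plus 10% FBS received 23 nL compound or DMSO vehicle; blue-channel (405/460 nm) intensity scored against triamterene as reference fluorophore.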

Assay [17] in a line: qHTS assay to test for compound auto fluorescence at 535 nm (green) in HepG2 cell free culture (AID 720686).
A short description of assay [18]: qHTS assay to test for compound auto fluorescence at 460 nm (blue) in HepG2 cells (AID 720687). The essentials:
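Blue-channel autofluorescence (Ex/Em 405/460 nm, triamterene-equivalent) was measured after 1 hr compound exposure at 37 C, 5% CO2. Cells were HepG2, plated overnight at 37 C in MEM plus 10% FBS.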

Assay [19] addresses Glucocorticoid receptor (Homo sapiens) (UniProt P04150). Briefly: qHTS assay to identify small molecule agonists of the glucocorticoid receptor (GR) signaling pathway (AID 720691; active means well fitted activation curve with a large enough effect in the signal ratio in the repeat runs, not every such curve was filed as active; the % refers to the signal ratio). Conditions: GR-bla HeLa, beta-lactamase reporter ratio, 18 h; activation: at 62.4 µM (top of the series). Put shortly: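 Steps: seed GR-bla HeLa cells, incubate 4 h at 37 C/5% CO2; pin-transfer DMSO-dissolved compounds; incubate 18 h at 37 C; add LiveBLAzer B/G FRET substrate; after 2 h at room temperature, measure fluorescence.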

Assay [20] has the same target. Briefly: qHTS assay to identify small molecule antagonists of the glucocorticoid receptor (GR) signaling pathway (AID 720692; active means well fitted inhibition curve with a large enough effect in the signal ratio in the repeat runs, not every such curve was filed as active; the % refers to the signal ratio). Put shortly:
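Antagonism was scored as loss of dexamethasone-driven (5 nM final) reporter signal in HeLa cells bearing a glucocorticoid response element–beta-lactamase construct, after 18 h compound exposure at 37 C and 2 h FRET substrate loading.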

Glucocorticoid receptor (Homo sapiens), sequence (P04150 whole entry, looked up): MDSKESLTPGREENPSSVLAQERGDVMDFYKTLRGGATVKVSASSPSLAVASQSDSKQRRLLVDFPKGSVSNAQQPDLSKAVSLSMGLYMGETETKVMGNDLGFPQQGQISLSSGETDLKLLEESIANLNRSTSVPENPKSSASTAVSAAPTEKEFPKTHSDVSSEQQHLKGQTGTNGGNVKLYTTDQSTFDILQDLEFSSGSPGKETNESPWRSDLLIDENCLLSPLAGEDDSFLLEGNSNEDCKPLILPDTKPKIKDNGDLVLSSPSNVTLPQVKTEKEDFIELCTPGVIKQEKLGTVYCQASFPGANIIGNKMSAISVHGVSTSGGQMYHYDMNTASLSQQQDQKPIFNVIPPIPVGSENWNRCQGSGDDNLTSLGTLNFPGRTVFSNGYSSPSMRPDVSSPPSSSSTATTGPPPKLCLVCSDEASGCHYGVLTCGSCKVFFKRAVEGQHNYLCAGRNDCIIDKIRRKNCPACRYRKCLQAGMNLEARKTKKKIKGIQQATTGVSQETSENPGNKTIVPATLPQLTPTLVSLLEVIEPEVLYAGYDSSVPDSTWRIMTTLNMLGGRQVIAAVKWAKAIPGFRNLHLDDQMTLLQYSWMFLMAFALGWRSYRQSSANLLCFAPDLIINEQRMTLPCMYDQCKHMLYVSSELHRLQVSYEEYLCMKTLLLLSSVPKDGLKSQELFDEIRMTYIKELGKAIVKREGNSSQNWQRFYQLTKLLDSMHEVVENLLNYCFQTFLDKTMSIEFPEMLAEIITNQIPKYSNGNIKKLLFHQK

In the case of `O=C(O)CCCCCCC(=O)O`, the Potency result in assay [1], in assay [2], in assay [3], in [4], in assay [5] and in [6] was “inactive” throughout. Besides, the Potency result in assay [7], in assay [8], in assay [9], in assay [10], in assay [11] and in assay [12] was “inactive” in each case. For the same compound, the Potency result in assay [13], in [14], in [15], in assay [16], in [17] and in assay [18] was “inactive” throughout.

Consider `COc1ccccc1OCCNCC(O)COc1cccc2[nH]c3ccccc3c12` (stereo not given), for which the Potency result in assay [2], in [3], in [4], in [5], in [7] and in assay [8] was “inactive” in each case. Further, the Potency result in assay [9], in [10], in assay [11], in assay [12], in assay [13] and in [14] was “inactive” throughout. Moreover, the Potency entry in assay [15], in [16], in [17] and in assay [18] was “inactive” in each case. Also, the Potency in assay [6] was 23.7 µM (active).

For the compound `CCNc1nc(NC(C)CC)nc(OC)n1` (stereo not given), the Potency entry in assay [1], in [2], in assay [3], in assay [4], in assay [5] and in assay [6] was “inactive” each time. Besides, the Potency result in assay [7], in assay [8], in [9], in [10], in assay [12] and in assay [13] was “inactive” in each case. The Potency entry in assay [14], in assay [16], in assay [17], in assay [18], in assay [19] and in [20] was “inactive” throughout.

Turning to `CCCCCCCCCCCCCCNCCO`, the Potency entry in assay [1], in assay [2], in assay [3], in assay [4], in [5] and in [7] was “inactive” throughout. For the same compound, the Potency entry in assay [8], in [9], in assay [10], in assay [12], in assay [13] and in [14] was “inactive” each time. For the same compound, the Potency result in assay [15], in [16], in assay [17] and in assay [18] was “inactive” each time.

For the compound `CCCCCCCCCCCCCCCC`, the Potency result in assay [1], in assay [2], in [3], in assay [4], in assay [5] and in assay [7] was “inactive” in each case. For the same compound, the Potency result in [8], in assay [9], in [10], in [11], in [12] and in assay [13] was “inactive” each time. Also, the Potency entry in assay [14], in assay [15], in assay [16], in assay [17], in assay [18] and in [20] was “inactive” each time.

For the compound `CO[C@H]1C=CO[C@@]2(C)Oc3c(C)c(O)c4c(O)c(cc(O)c4c3C2=O)NC(=O)/C(C)=C\C=C/[C@H](C)[C@H](O)[C@@H](C)[C@@H](O)[C@@H](C)[C@H](OC(C)=O)[C@@H]1C`, the Potency result in assay [1], in [2], in assay [3], in [4], in [5] and in assay [7] was “inactive” throughout. Moreover, the Potency result in assay [8], in [9], in [10], in assay [11], in assay [12] and in assay [13] was “inactive” each time. In addition, the Potency entry in assay [14], in [15], in [16], in assay [17] and in assay [18] was “inactive” throughout.

Consider `O=C(NO)c1ccccc1`, for which the Potency in [1] was 65.3 µM (active). Besides, the Potency result in [4], in assay [5], in [7], in assay [8], in assay [9] and in [10] was “inactive” throughout. Further, the Potency result in [11], in assay [12], in [13], in assay [14], in [15] and in [16] was “inactive” throughout. Also, the Potency entry in assay [17], in assay [18] and in [19] was “inactive” throughout.
